What was measured:
Test in all cases: PBM binding z-score (relative to random genomic background probes); higher = stronger binding; sequences stand for … in GC…GCGATTGACAGCGTAGAATGAAGG
[1] = test system: RARb homodimer (NR concentration 270 nM)
How it was run: (§1)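 Each nuclear receptor dimer, without ligand, was incubated for 1 h on custom Agilent 4×180K protein-binding microarrays. Binding was detected with antibodies against each partner (one per run), and scanned fluorescence was regression-normalized. The binding z-scores are referenced to random human genomic background probes.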

[2] = test system: RARg:RXRa (NR concentration 270 nM, RXRa partner concentration 90 nM)
How it was run: as §1

[3] = test system: RARg homodimer (NR concentration 270 nM)
How it was run: as §1

[4] = test system: RXRa DBDmut IVT, anti-RXR (DBD mutation: RXRa K156A/R161A, NR concentration 90 nM)
How it was run: as §1

[5] = test system: RXRa homodimer (NR concentration 180 nM)
How it was run: as §1

[6] = test system: THRa:RXRa (NR concentration 90 nM, RXRa partner concentration 90 nM)
How it was run: as §1

[7] = test system: THRa homodimer (NR concentration 90 nM)
How it was run: as §1

[8] = test system: VDR homodimer (NR concentration 270 nM)
How it was run: as §1

Row | Sequence | PBM binding z-score [1] | PBM binding z-score [2] | PBM binding z-score [3] | PBM binding z-score [4] | PBM binding z-score [5] | PBM binding z-score [6] | PBM binding z-score [7] | PBM binding z-score [8]
1 | ATCTCTAGGGAAAGTTCAGTGAAAGATCGATAGA | 2.2 | 2.01 | 2.11 | 1.12 | 1.21 | 0.605 | 0.0589 | 1.68
2 | ACTAGTTGGTCAGCTGTGGTCACACACAATTCGG | 1.25 | 0.489 | 0.965 | 0.13 | 0.281 | 1.77 | 0.0925 | 0.0683
3 | TCAGACAGGTGAAGGTAGCTCAGGTACGCAGTCG | 0.62 | 0.413 | 0.456 | 1.13 | 0.741 | 0.667 | 0.148 | -0.026
4 | GGAACGCGGGCATTCGAGTTGATAGCATGGCGAT | -0.894 | -0.144 | -0.0858 | 0.211 | -0.381 | 0.468 | -1.25 | 0.00818
5 | TCATGTAGATCAATAGAGGTTAAGAAAGTGCGCT | 1.44 | 0.871 | 0.576 | 1.27 | 1.28 | 2.31 | -0.192 | 0.637
6 | AATACAGGGTCATCGTAGGCCAGAGCACGCACAG | 3.55 | 5.92 | 5.24 | 3.61 | 6.36 | 4.52 | 1.4 | 3.18
7 | TCGAGTAAGTTAGTCGGGGCATTCAGCCAACATA | -0.375 | -0.647 | -0.674 | 0.38 | -0.255 | 0.0972 | -0.58 | -0.125

— the supplement of paper PMC6555819
